Measured values taken from PubChem BioAssay AID449762 (Southern Research Specialized Biocontainment Screening …, 2010).
The whole screen tested about 330,000 compounds, of which about 1,900 (0.58%) were called active. Another 4% or so got no clear call; they are omitted. Only a sample is shown. Results with a measured potency or affinity are listed apart. Values without a mark were called inactive. Cut-off read from the data, not from the text of the source: inconclusive = inhibition above about 70% without an active follow-up result; inactive = below that.

experiment: M. tuberculosis growth inhibition, HTS (AID 449762);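 note: bacterial growth assessed after seven days of incubation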; conditions: M. tuberculosis H37Rv growth inhibition, 7H9 media; at 25 µM; stronger effect = higher value

For `C[C@H](CO)N1C[C@H](C)[C@@H](CN(C)C)Oc2c(NS(=O)(=O)c3ccccc3)cccc2C1=O`, which inhibition is on record?
Its inhibition is 0.58%.

For `O=C(NC1CC1)C1CCN(C2CCN(C(=O)/C=C/c3cccs3)CC2)CC1`, which inhibition is on record?
Its inhibition is -5.63%.

For `O=C(CNC(=O)c1cccs1)OCc1ccc(Br)cc1`, which inhibition is on record?
The inhibition was -2.09%.

With `O=C(CCC(=O)N(c1ccc(F)cc1)C(C(=O)NC1CCCC1)c1ccncc1)Nc1cccnc1` (stereo not drawn) as the compound, how does the inhibition read?
The inhibition was -10.1%.

For `CC(=O)Nc1ccc(C(=O)CN2C(=O)NC3(CCOc4ccccc43)C2=O)c(F)c1` (stereo not drawn), which inhibition is on record?
Its inhibition is -3.12%.

Which inhibition does the source give for `CCCCOC(=O)CCn1c(=S)oc2ccccc21` here?
The inhibition was 23.9%.

For `CCCNC(=O)CCn1c(=S)oc2ccccc21`, which inhibition is on record?
Its inhibition is 2.75%.

For `Cc1ccc(Cl)cc1-n1c(O)c(C=NCCCN2CCOCC2)c(=O)[nH]c1=O`, which inhibition is on record?
The inhibition was -2.44%.

Which inhibition does the source give for `COc1ccc(C2=CN(Cc3ccccc3)C(c3ccccc3)CC2=O)cc1` (stereo not drawn) here?
The inhibition was -2.25%.

For `Cc1cc(C)c(NC(=O)c2cc3c(nc4sccn43)s2)c(C)c1`, which inhibition is on record?
Its inhibition is -18.3%.

With `CCN(C(=O)COC(=O)c1[nH]c(C)c(C(C)=O)c1C)C1CCS(=O)(=O)C1` (stereo not drawn) as the compound, how does the inhibition read?
The inhibition was -10.7%.

For `CCn1c2ccccc2c2cc(NC(=O)c3ccc([N+](=O)[O-])cc3)ccc21`, which inhibition is on record?
Its inhibition is 9.29%.

For `O=C(Nc1ccc(N2CCOCC2)cc1)c1ccc([N+](=O)[O-])cc1`, which inhibition is on record?
The inhibition was 1.26%.

Which inhibition does the source give for `CCN(CC)CCNC(=O)c1cn(-c2ccccc2)nc1-c1cccs1` here?
The inhibition was 5.6%.

For `CN(C)c1ccc(NC(=O)c2cn(-c3ccccc3)nc2-c2cccs2)cc1`, which inhibition is on record?
The inhibition was -2.85%.

With `Cc1oc(-c2cccc(Cl)c2)nc1CSc1nc2c(c(=O)[nH]1)CCC2` as the compound, how does the inhibition read?
Its inhibition is -10.8%.

With `Cn1c(-c2cccc(Br)c2)cnc1NCc1ccccc1O` as the compound, how does the inhibition read?
The inhibition was 42.5%.

Which inhibition does the source give for `Cn1c(-c2ccccc2)cnc1NCc1cc(Cl)ccc1O` here?
Its inhibition is 10.7%.

Which inhibition does the source give for `Cc1cccc(C)c1N/C=C/c1onc(C)c1[N+](=O)[O-]` here?
The inhibition was -4.35%.

Which inhibition does the source give for `Cc1ccc(N/C=C/c2onc(C)c2[N+](=O)[O-])cc1` here?
The inhibition was -2.82%.

With `COc1ccc(NC(=O)c2ccco2)cn1` as the compound, how does the inhibition read?
The inhibition was -3.96%.

Which inhibition does the source give for `Cn1ccnc1SCC(=O)Nc1ccc(Cl)cn1` here?
The inhibition was -1.74%.

With `CCCCn1c(SCc2nc3ccccc3s2)nc2cc(S(N)(=O)=O)ccc21` as the compound, how does the inhibition read?
The inhibition was 1.21%.

For `CCCCn1c(SCc2c(C)noc2C)nc2cc(S(N)(=O)=O)ccc21`, which inhibition is on record?
The inhibition was -4.65%.

With `Cc1ccc(C)c(NC(=O)c2c(Cl)nc3ccccn23)c1` as the compound, how does the inhibition read?
The inhibition was 10.7%.

For `Brc1ccc(-c2nc(-c3ccncc3)no2)cc1`, which inhibition is on record?
Its inhibition is 1.44%.

With `O=[N+]([O-])c1ccc(-c2nc(-c3ccncc3)no2)cc1` as the compound, how does the inhibition read?
Its inhibition is 7.86%.

Which inhibition does the source give for `O=[N+]([O-])c1cccc(-c2nc(-c3ccncc3)no2)c1` here?
Its inhibition is -2%.

Which inhibition does the source give for `Cc1ccc(-c2nc(-c3ccncc3)no2)cc1` here?
The inhibition was -14.2%.

With `CCn1ccc(C(=O)Nc2ccc3c(c2)CCC3)n1` as the compound, how does the inhibition read?
Its inhibition is -10.2%.

Which inhibition does the source give for `COc1ccc(/C=N/n2c(C)nc3ccccc3c2=O)cc1OC` here?
Its inhibition is 7.03%.

Which inhibition does the source give for `NC(=O)c1ccc(NC(=S)NCc2ccco2)cc1` here?
The inhibition was -0.21%.

Which inhibition does the source give for `O=C(NNC(=O)C12CC3CC(CC(C3)C1)C2)c1ccncc1` here?
The inhibition was 2.26%.

Which inhibition does the source give for `O=C(NNC(=O)C12CC3CC(CC(C3)C1)C2)c1cnccn1` here?
The inhibition was -6.86%.

For `COc1ccc(CCOC(=O)c2ccc(NC(=O)CC#N)cc2)cc1`, which inhibition is on record?
Its inhibition is -3.16%.

Which inhibition does the source give for `Cc1c(C(=O)NCCCN2CCCC2=O)oc2c(Cl)cccc12` here?
The inhibition was -3.89%.

Which inhibition does the source give for `CC(=O)C1=C(C)Nc2ncnn2C1c1ccc(Br)cc1` (stereo not drawn) here?
Its inhibition is 2.48%.

For `Cc1nn(CC(=O)Nc2c(C)n(C)n(-c3ccccc3)c2=O)c(C)c1[N+](=O)[O-]`, which inhibition is on record?
Its inhibition is -2.07%.

Which inhibition does the source give for `COc1ccc(NC(=O)CCC(=O)N(Cc2ccc(OC)c(OC)c2)c2nccs2)c(OC)c1` here?
Its inhibition is -1.87%.

With `O=c1nc(-c2ccccc2)c2ccccc2[nH]1` as the compound, how does the inhibition read?
The inhibition was -8.68%.

For `O=c1cc(-c2ccccc2)[nH]c2ccccc12`, which inhibition is on record?
The inhibition was 3.78%.

With `Cc1ccc2c(c1)c1c(n2C)C(=O)CCC1` as the compound, how does the inhibition read?
Its inhibition is -12%.

For `c1cc2c(cc1C1CCCCC1)c1c3n2CCN=C3CCC1`, which inhibition is on record?
The inhibition was -6.21%.

With `COc1cccc(OCC(=O)Nc2c3c(nn2-c2ccccc2)CS(=O)(=O)C3)c1` as the compound, how does the inhibition read?
Its inhibition is 4.27%.

With `Cc1ccc(/C=N/NC(=O)Cc2cccn2C)s1` as the compound, how does the inhibition read?
The inhibition was 4.27%.

With `COC(=O)C1=C(C)Nc2c(c(=O)n(C)c(=O)n2C)C1c1cccs1` (stereo not drawn) as the compound, how does the inhibition read?
Its inhibition is -11.8%.

For `Cc1noc(C)c1C(=O)OCC(=O)Nc1cc(Cl)ccc1Oc1ccccc1`, which inhibition is on record?
Its inhibition is 2.51%.

With `Cc1ccc(N(CC(=O)Nc2cccc(Cl)c2C)S(C)(=O)=O)cc1` as the compound, how does the inhibition read?
The inhibition was 7.2%.

Which inhibition does the source give for `O=C(Cc1cccc(NC(=O)C2CCCN(C(=O)C3CCC3)C2)c1)Nc1cccc(C(=O)N2CCCC2)c1` (stereo not drawn) here?
Its inhibition is -9.14%.

For `Cc1cccc(C(=O)N2N=C(c3ccc(NS(C)(=O)=O)cc3)CC2c2cccs2)c1` (stereo not drawn), which inhibition is on record?
The inhibition was 2.79%.

For `CS(=O)(=O)Nc1ccc(C2=NN(C(=O)c3ccccc3)C(c3cccs3)C2)cc1` (stereo not drawn), which inhibition is on record?
The inhibition was 26.9%.

Which inhibition does the source give for `O=C(O)C(O)C(O)C(O)C(O)C(=O)O` (stereo not drawn) (tested in a mixture with another compound) here?
Its inhibition is 3.48%.

With `CCN(C[C@H]1N[C@@](Cc2ccccc2)(C(=O)OC)[C@H]2C(=O)N(C)C(=O)[C@@H]12)C(=O)Nc1ccc(F)cc1` as the compound, how does the inhibition read?
The inhibition was 4.09%.

With `CN(C)c1ccc(/C=C/C(=O)c2ccccc2)cc1[N+](=O)[O-]` as the compound, how does the inhibition read?
Its inhibition is 16.9%.

With `COc1ccc(Oc2ccc(/C=C/C(=O)c3ccc(O)cc3)cc2[N+](=O)[O-])cc1` as the compound, how does the inhibition read?
The inhibition was 8.6%.

With `COC(=O)c1cccc2c1NC(=O)C2=O` as the compound, how does the inhibition read?
The inhibition was 3.61%.

With `O=C(NCc1ccccc1Cl)c1cccc(OC2CCN(C(=O)C3CC3)CC2)c1` as the compound, how does the inhibition read?
Its inhibition is 5.75%.

For `COc1ccccc1C1CC(c2ccc(F)cc2)Nc2ncnn21` (stereo not drawn), which inhibition is on record?
The inhibition was -11.3%.

For `COc1ccccc1C1CC(c2ccc(C)cc2)Nc2ncnn21` (stereo not drawn), which inhibition is on record?
Its inhibition is -9.91%.

Which inhibition does the source give for `COC(=O)CN(c1ccc(C)cc1)S(=O)(=O)c1ccc(F)cc1` here?
The inhibition was 14.1%.

Which inhibition does the source give for `CSc1ccc(Cl)c(C(=O)NNC(=O)c2cccs2)c1` here?
The inhibition was 1.28%.

For `Cc1ccc(OCC(=O)N/N=C/C=C/c2ccco2)cc1`, which inhibition is on record?
Its inhibition is -6.27%.

With `CCOC(=O)N/N=C\C=C\c1ccco1` as the compound, how does the inhibition read?
Its inhibition is -0.79%.

With `COc1ccc(OC)c2c1cc(C(=O)N[C@H](C(=O)N1CCC(C(=O)O)CC1)C(C)C)n2C` as the compound, how does the inhibition read?
The inhibition was -15.1%.

For `O=C(O)c1ccc(Cl)c(NCc2cccnc2)c1`, which inhibition is on record?
The inhibition was -9.94%.

For `CCCc1cc(=O)[nH]c(SCC(=O)Nc2c(C)cccc2C)n1`, which inhibition is on record?
Its inhibition is 0.09%.

For `Cc1cc(C(=O)NCCC(C)C)c2ccccc2n1`, which inhibition is on record?
Its inhibition is -3.78%.

For `CC(C)(C)c1ccc(OCCNCc2ccccc2)cc1`, which inhibition is on record?
The inhibition was 14.6%.

For `C[N+](C)(CCOc1ccccc1)Cc1ccccc1` (tested in a mixture with another compound), which inhibition is on record?
The inhibition was -1.38%.

With `CN(Cc1ccco1)C(=O)c1ccc(S(=O)(=O)N2CCCCCC2)cc1` as the compound, how does the inhibition read?
Its inhibition is 2.26%.

With `COc1ccc(COC(=O)c2ccc(C)c(S(=O)(=O)N3CCOCC3)c2)cc1F` as the compound, how does the inhibition read?
The inhibition was -4.83%.

With `C[n+]1c(-c2ccccc2)cc(-c2ccc(O)cc2)cc1-c1ccccc1` as the compound, how does the inhibition read?
The inhibition was 3.36%.

Which inhibition does the source give for `C[n+]1c(-c2ccccc2)cc(-c2ccc(Cl)cc2)cc1-c1ccccc1` here?
Its inhibition is -0.15%.

For `COCCCNC(=O)CN(c1cc(C(F)(F)F)ccc1Cl)S(C)(=O)=O`, which inhibition is on record?
Its inhibition is -8.65%.

With `COC(=O)c1c(C)nn(-c2ccc(OC(F)(F)F)cc2)c1-c1snnc1C` as the compound, how does the inhibition read?
The inhibition was 5.4%.

With `COc1ccc(CCN(C)C(=O)C2CC(=O)N(Cc3ccc(C)cc3)C2)cc1OC` (stereo not drawn) as the compound, how does the inhibition read?
Its inhibition is -4.64%.

With `O=C1NC2(Nc3ccccc31)C(=O)Nc1ccc(Br)cc12` (stereo not drawn) as the compound, how does the inhibition read?
The inhibition was 6.01%.

Which inhibition does the source give for `O=C1Nc2ccc(Br)cc2C1(O)c1ccccc1` (stereo not drawn) here?
Its inhibition is -1.54%.

For `O=C(Nc1ccc([N+](=O)[O-])cc1)c1cccc(S(=O)(=O)Nc2ccccn2)c1`, which inhibition is on record?
The inhibition was -2.42%.

With `O=[N+]([O-])c1cnc2ccccc2c1` as the compound, how does the inhibition read?
Its inhibition is -7.59%.

Which inhibition does the source give for `COc1ccccc1-n1cc2ccc([N+](=O)[O-])cc2n1` here?
The inhibition was -3.35%.

For `COc1ccc(-n2cc3ccc([N+](=O)[O-])cc3n2)cc1`, which inhibition is on record?
The inhibition was -3.43%.

Which inhibition does the source give for `O=c1c2c([N+](=O)[O-])cc([N+](=O)[O-])cc2nc2ccccn12` here?
Its inhibition is 4.66%.

With `C[C@H](CO)N1C[C@H](C)[C@@H](CN(C)Cc2ccncc2)Oc2c(cccc2N(C)C)C1=O` as the compound, how does the inhibition read?
Its inhibition is 2.32%.

Which inhibition does the source give for `COc1ccc(Cl)cc1NC(=O)CN(C)C(=O)Cn1c(=O)oc2ccccc21` here?
Its inhibition is 1.38%.

For `O=C(c1cc(COc2c(F)cccc2F)on1)N1CCN(C2CCCCC2)CC1`, which inhibition is on record?
Its inhibition is 10.1%.

With `COc1ccc(-c2onc3ccc(C(=O)/C=C/N(C)C)cc23)cc1` as the compound, how does the inhibition read?
Its inhibition is 6.78%.

For `O=c1oc2ccccc2c(Nc2cccc3ccccc23)c1[N+](=O)[O-]`, which inhibition is on record?
The inhibition was 20.4%.

For `O=c1oc2ccccc2c(Nc2ccc(O)cc2)c1[N+](=O)[O-]`, which inhibition is on record?
The inhibition was -6.31%.

Which inhibition does the source give for `CCn1c(SCC(=O)Nc2ccc3c(c2)OCCO3)nnc1C1CC1` here?
Its inhibition is -3.26%.

Which inhibition does the source give for `CCC(=O)Nc1nc(-c2ccc3c(c2)CC(C)N3S(C)(=O)=O)cs1` (stereo not drawn) here?
The inhibition was 58.2%.

Which inhibition does the source give for `CC1Cc2cc(-c3csc(NC(=O)Cc4ccccc4)n3)ccc2N1S(C)(=O)=O` (stereo not drawn) here?
The inhibition was 54.4%.

With `Cc1ccc(CCNC(=O)C2CCN(S(=O)(=O)c3ccc4c(c3)oc(=O)n4C)CC2)cc1` as the compound, how does the inhibition read?
Its inhibition is -5.23%.
